# Measurements reported in PubChem BioAssay AID1851 (National Center for Advancing Translational Sciences (NCATS), 2009).
# Hit rate of the full screen: of about 16,000 compounds, about 4,000 (25%) were called active. Inconclusive results (about 26%) are left out. These entries were drawn from the full list. Unmarked numbers belong to inactive results. Calls follow the shape of the dose curve; as a rule, active = well fitted curve in the direction sought with a large enough effect; inconclusive = small, poorly fitted or top-dose-only effect, or effect the other way; inactive = no such curve, though single readings can be large or run the other way.
# Biological target: Cytochrome P450 2C9 (Homo sapiens) (UniProt P11712)
# Test: Cytochrome panel assay with activity outcomes
# Details: recombinant CYP, pro-luciferin dealkylation, luminescence, p450-cyp2c9; series mostly up to 57.1 µM
# % is scaled to controls: 0 for no effect and ±100 for the full control effect.
# Chain of Cytochrome P450 2C9 (Homo sapiens) (P11712 whole entry, looked up): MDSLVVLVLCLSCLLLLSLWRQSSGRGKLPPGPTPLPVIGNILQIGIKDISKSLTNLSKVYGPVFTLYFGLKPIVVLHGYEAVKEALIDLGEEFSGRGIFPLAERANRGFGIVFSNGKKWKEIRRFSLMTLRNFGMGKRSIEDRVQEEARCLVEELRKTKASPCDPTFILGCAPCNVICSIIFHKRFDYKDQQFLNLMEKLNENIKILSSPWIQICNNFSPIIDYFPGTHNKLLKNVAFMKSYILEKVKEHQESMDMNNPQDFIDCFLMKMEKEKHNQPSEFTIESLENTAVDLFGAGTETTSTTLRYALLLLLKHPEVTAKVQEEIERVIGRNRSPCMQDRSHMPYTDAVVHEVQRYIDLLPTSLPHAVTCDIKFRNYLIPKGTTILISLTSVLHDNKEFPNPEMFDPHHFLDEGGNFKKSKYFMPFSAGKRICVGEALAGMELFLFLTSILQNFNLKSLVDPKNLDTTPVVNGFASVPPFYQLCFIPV
SMILES,"activity, negative = inhibition",AC50
Cc1nc2nc(SCC(=O)NCc3ccco3)nn2c(C)c1Cc1c(F)cccc1Cl,–,0.708 µM (active)
CC(=C/c1ccccc1)/C=N/n1cnnc1,–,3.98 µM (active)
COc1ccc(-n2c(-c3cnccn3)n[nH]c2=S)cc1,–,inactive
N[C@@H]1CONC1=O,–,inactive
COC(=O)[C@@]1(Cc2ccc(F)cc2)[C@H]2c3cc(C(=O)N4CCCC4)n(Cc4ccc(OC(F)(F)F)cc4)c3C[C@H]2CN1C(=O)c1ccccc1,–,6.31 µM (active)
O=C1OCC(c2ccccc2)=C1c1ccc(S(=O)(=O)N2CCOCC2)s1,–,12.6 µM (active)
COc1cccc(Cn2c(=O)c(-c3ccccc3)nc3cnc(OC)nc32)c1,–,12.6 µM (active)
O=C(Cc1ccccc1)N/N=C/c1cc(Br)c(Br)o1,–,14.1 µM (active)
CC(=O)Nc1ccc(S(=O)(=O)N=S(C)C)cc1,–,inactive
Clc1ccc(CSC2=NCCN2)cc1Cl,9.47% [at 11.4 µM],–
CCCC(=O)Nc1ccc(C(=O)NNC(=S)NC(=O)c2cccs2)cc1,–,20 µM (active)
CC(C)CN=C(N)N=C(N)N,-6.17% [at 11.4 µM],–
CSc1ccc2c(c1)N(CC[C@H]1CCCCN1C)c1ccccc1S2,–,inactive
c1cncc(CNc2cc(-c3ccoc3)ncn2)c1,2% [at 2.29 µM],–
c1cnc(N2CCN(Cc3ccc4c(c3)OCO4)CC2)nc1,–,inactive
CCN(CC)c1ccc2cc(C(C)=O)c(=O)oc2c1,–,inactive
O=C(O)C1C2C=CC3(CN(Cc4ccccn4)C(=O)C13)O2 (stereo unspecified),–,inactive
Cc1ccc(S(=O)(=O)CCC(=O)Nc2nc3c(s2)CCCC3)cc1,–,1.12 µM (active)
COc1ccc2nc(NC(C)=O)sc2c1,–,inactive
COC(=O)c1[nH]c(C)c(/C(O)=C2\C(=O)C(=O)N(CCN(C)C)C2c2cccs2)c1C (stereo unspecified),–,inactive
CN1CCN(c2ccnc(-c3cccc(NS(C)(=O)=O)c3)n2)CC1,-3.66% [at 2.29 µM],–

SMILES,"activity, negative = inhibition",AC50
O=C(Nc1cccc(F)c1)N1CCC2(CC1)CCN(C(=O)c1csnn1)CC2,–,inactive
CC(C)(C)C(=O)NC(=S)NCCc1ccccc1,–,11.2 µM (active)
OC(c1ccccc1)(c1ccc(F)cc1)C(c1ccccc1)N1CCOCC1 (stereo unspecified),–,11.2 µM (active)
CC(C)(C)[C@@]1(O)CCN2C[C@@H]3c4ccccc4CCc4cccc(c43)[C@@H]2C1,–,1.58 µM (active)
C=CCNC(=O)c1onc(CSc2ccc(F)cc2)c1C(=O)O,–,8.91 µM (active)
N#Cc1ccc(CN2CC[C@@]3(CCCN(C(=O)c4cc(C(F)(F)F)cc(C(F)(F)F)c4)C3)C2)cc1,–,inactive
Cc1ccc(C(CC(N)=O)c2ccco2)cc1 (stereo unspecified),–,inactive
Cc1ccc(/C=N/n2c(COc3ccccc3)n[nH]c2=S)s1,–,4.47 µM (active)
Nc1nc(SCc2ccccc2Cl)cc(C(=O)O)n1,0.0938% [at 11.4 µM],–
O=c1nc2ccccc2c2n1C[C@H](CN1CCN(c3ccccc3)CC1)N2,–,inactive
CO[C@H]1COC(=O)[C@H](C)COC(=O)C/C=C\[C@@H](C)[C@H](OC)COC(=O)C/C=C\[C@@H]1C,8.36% [at 11.4 µM],–
CC1CC(=O)c2cnc(N)nc2C1 (stereo unspecified),–,inactive
CC(C)Nc1cc(C(F)(F)F)nc(-c2ccccn2)n1,–,inactive
O=C(O)[C@H]1C[C@H](C(=O)O)N1,–,inactive
O=C(NC1CCCCC1)c1sc(=S)n2c1[nH]c(=O)c1ccccc12,–,0.2 µM (active)
N=C(N)CCNC(=O)[C@@H]1CCC(N)=N1,-0.797% [at 11.4 µM],–
CN(C(=O)c1c(O)c2ccccc2n(C)c1=O)c1ccccc1,–,inactive
Cc1ccc(Nc2nc(Cl)nc(N(C)C#N)n2)cc1,–,15.8 µM (active)
NC(=NCc1ccc(Cl)c(Cl)c1)NC(=O)c1nc(Cl)c(N)nc1N,–,inactive
CCOc1ccc(CN(C(=O)c2oc3ccccc3c2C)C2CCS(=O)(=O)C2)cc1 (stereo unspecified),–,8.91 µM (active)
C[C@@H](C(=O)Nc1ccc2ccccc2c1)[C@H]1C[C@]1(C)[C@H](NP(=O)(c1ccccc1)c1ccccc1)c1ccccc1,–,3.16 µM (active)

SMILES,"activity, negative = inhibition",AC50
COc1ccc2[nH]cc(CCNc3ncnc4ccc(-c5ccccc5CN(C)C)cc34)c2c1,-13.9% [at 2.29 µM],–
Cc1ccc(C(=O)C(OC(=O)COc2ccccc2C)c2ccccc2)cc1 (stereo unspecified),–,15.8 µM (active)
COc1ncc2nc(-c3ccc(Cl)cc3)c(=O)n(-c3ccccc3)c2n1,–,inactive
COCCn1c(=O)cnc2cnc(Oc3ccccc3)nc21,–,inactive
COC(=O)CCC(=O)Nc1cccc2ccccc12,–,inactive
CCC(C)NS(=O)(=O)c1ccc(NC(=O)CCC2CCCCC2)cc1 (stereo unspecified),–,inactive
COC(=O)c1ccc(C(NC(=O)c2ccccc2)[C@]2(C)C[C@H]2C2CCCCC2)cc1 (stereo partly specified),–,inactive
O=C(c1cnccn1)N1CCC[C@@]2(CCN(c3ncccn3)C2)C1,–,inactive
COc1ccc(N2CCC(CNC(=O)Nc3ccc(OC)cc3OC)C2)cc1 (stereo unspecified),–,17.8 µM (active)
O=C(NCc1ccccc1)C(c1cccs1)N(Cc1cccs1)C(=O)c1cnccn1 (stereo unspecified),–,15.8 µM (active)
COc1ccc(CNc2ccnc(-c3ccc(C(=O)N(C)C)cc3)n2)c(OC)c1,-2.88% [at 2.29 µM],–
CN(C)S(=O)(=O)Nc1ccccn1,0.0893% [at 11.4 µM],–
CC(=O)Nc1ccc(-c2cc(-c3ccc(NC(C)=O)cc3)nc(-c3ccccc3)n2)cc1,–,inactive
CN1[C@@H]2CC[C@H]1CC(OC(c1ccccc1)c1ccccc1)C2 (stereo partly specified),–,inactive
Cc1ccccc1S(=O)(=O)c1c(C)cc(-c2ccccc2)[nH]c1=O,–,22.4 µM (active)
CC(C)c1cc(CN(C)C)c(O)c(C(C)(C)C)c1,1.03% [at 11.4 µM],–
O=S(=O)(c1cccc2cnccc12)N1CCNCC1,–,inactive
O=C(Oc1ccccc1)N1CCC[C@@]2(CCN(c3ncccn3)C2)C1,–,10 µM (active)
N#Cc1cccc(-c2nccc(-n3ccnc3)n2)c1,5.77% [at 2.29 µM],–
